Source: PubChem
In the library only some 21% were active in any assay of this set; here they are far more common.
Shiga inhibitor: A qHTS for Small Molecule Inhibitors of Shiga Toxin | Vero cells, Shiga toxin protein synthesis inhibition reporter | inhibition, % at 38.7 µM | 290,000 compounds, 9.2% hits | AID 2315, 2010; in the data active means inhibition mostly above about 28%, no sharp cut-off; inactive means mostly below about 43%; further: 0% is about no effect
Pf growth 96h: Primary qHTS for delayed death inhibitors of the malarial parasite plastid, 96 hour incubation; P. falciparum luciferase reporter growth, 96 h; Potency, µM (doses to about 28.7 µM), without a hit: at the highest dose activity change, negative = inhibition, most hits filed as inhibitors; 320,000 compounds, 6.9% hits; active means well fitted inhibition curve with a large enough effect; inconclusive means small, poorly fitted or top-dose-only effect, or another doubt; inactive means no such curve, though single readings can be large or run the other way; further: potency means the concentration at half of the fitted maximal effect; on the % scale 0 is the no-effect control and ±100 the full control effect
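Readout is luminescence from an integrated firefly luciferase in P. falciparum. Red cells, 2% hematocrit and 0.05% parasitemia final, were cultured with compound through two parasite generations (96 hours) at 37 C, 5% CO2.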
NS1 function inh: qHTS Assay for Inhibitors of Influenza NS1 Protein Function | Potency, µM (titrated, usually from 46.1 µM), inactives show at the top dose activity, positive = more growth | 270,000 compounds, 0.4% hits | AID 2326, 2010; further: potency means the concentration at half of the fitted maximal effect; actives are rising curves; nearly all actives have a fitted effect of over 50% in size
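A cell-based growth assay was used: compounds that relieve NS1-induced slow growth of budding yeast raise OD600. Assay medium was yeast nitrogen base with ammonium sulphate and -URA supplement, pH 6.0, with 2% galactose.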
SARS PLpro yeast: qHTS of Yeast-based Assay for SARS-CoV PLP. Potency, µM (highest dose often 32.9 µM), for inactives: at the highest dose activity, positive = growth rescue, most hits filed as activators. S. cerevisiae expressing SARS-CoV PLpro, growth rescue. 330,000 compounds, 0.19% hits; further: potency means the concentration at half of the fitted maximal effect; 0% is about no effect; nearly all actives have a fitted effect of over 55% in size
Cycloheximide cs: Cycloheximide Counterscreen for Small Molecule Inhibitors of Shiga Toxin; cell reporter, cycloheximide protein synthesis inhibition counterscreen; max response, %; 300,000 compounds, 12% hits; AID 2314, 2010; in the data active means max response mostly above about 13%, no sharp cut-off; inactive means mostly below about 14%; further: read at 38.3 µM for the half of the compounds with a filed dose; 0% is about no effect
Pf growth 48h: Primary qHTS for delayed death inhibitors of the malarial parasite plastid, 48 hour incubation | P. falciparum luciferase growth in erythrocytes, 48 h | Potency, µM (highest dose often 28.7 µM), without a hit: at the highest dose activity change, negative = inhibition, most hits filed as inhibitors | 310,000 compounds, 5.9% hits; active means well fitted inhibition curve with a large enough effect; inconclusive means small, poorly fitted or top-dose-only effect, or another doubt; inactive means no such curve, though single readings can be large or run the other way; further: potency means the concentration at half of the fitted maximal effect; on the % scale 0 is the no-effect control and ±100 the full control effect
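Firefly luciferase activity from engineered P. falciparum reports growth; inhibitors lower the luminescent signal. Cultures contained 2% hematocrit erythrocytes at 0.1% final parasitemia.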
An asterisk follows results filed as active; [ ] = another dose, or the depositor's remark. Unless noted, the call rests on the fitted dose curve.

For CCN(C(=O)CN1CCCCC1C)c1c(N)n(Cc2ccccc2)c(=O)[nH]c1=O (configuration not stated) the results were Pf growth 96h -20%, SARS PLpro yeast 1% and Pf growth 48h inconclusive.
COc1ccc(C(=O)C(OC(=O)c2ccccc2)c2ccccc2)cc1 (configuration not stated) was read as Shiga inhibitor 104*, Pf growth 96h 60%, NS1 function inh 10%, SARS PLpro yeast -12%, Cycloheximide cs 49* and Pf growth 48h 61%.
C/C(=N\NC(=O)c1ccc(Cl)cc1)c1cccs1 was read as Shiga inhibitor 57*, Pf growth 96h 87%, SARS PLpro yeast -8%, Cycloheximide cs 19* and Pf growth 48h 200%.
COc1ccc(-n2nc(C(=O)NCC(=O)Nc3cc(OC)c(OC)c(OC)c3)c3ccccc3c2=O)cc1Cl was read as Shiga inhibitor -7, Pf growth 96h 11%, NS1 function inh 4%, SARS PLpro yeast 0%, Cycloheximide cs -1 and Pf growth 48h inconclusive.
`CCc1nc(N2CCN(S(C)(=O)=O)CC2)c2c3c(sc2n1)CCCC3` gave Shiga inhibitor -11, Pf growth 96h 5%, NS1 function inh -4%, SARS PLpro yeast -2%, Cycloheximide cs -3 and Pf growth 48h inconclusive.
O=[N+]([O-])c1cc2oc3c(c2c(C=NCc2ccncc2)c1O)CCCC3 was read as Shiga inhibitor -10, Pf growth 96h inconclusive, NS1 function inh -31%, Cycloheximide cs -3 and Pf growth 48h 10µM*.
For COc1cccc(N(C(=O)c2cccs2)c2nc3ccccc3s2)c1 the results were Shiga inhibitor 17, NS1 function inh -8%, SARS PLpro yeast 8%, Cycloheximide cs 16 and Pf growth 48h inconclusive.
`CSCC[C@H](NC(=O)C1CCN(S(=O)(=O)c2ccc(C)cc2C)CC1)c1nc2ccccc2[nH]1` gave SARS PLpro yeast 1%.
Screening C=CCOc1ccc(C2C(C(=O)c3ccco3)=C(O)C(=O)N2CCCN(CC)CC)cc1 (configuration not stated) returned Shiga inhibitor 31, Pf growth 96h 46%, NS1 function inh 0%, SARS PLpro yeast 4%, Cycloheximide cs 9.5* and Pf growth 48h 28%.
Screening O=C(NCc1cc(F)ccc1F)C1CCC(=O)N(C2CCCCCC2)C1 (configuration not stated) returned Shiga inhibitor 86*, Pf growth 96h 1%, NS1 function inh -5%, SARS PLpro yeast -1%, Cycloheximide cs 35* and Pf growth 48h 8%.
COc1cccc(CNC(=O)CC2C(=O)NCCN2CCCc2ccccc2)c1 (configuration not stated) was read as Shiga inhibitor 26, Pf growth 96h 9.3µM*, NS1 function inh 25%, SARS PLpro yeast -6%, Cycloheximide cs 0 and Pf growth 48h inconclusive.
Screening O=C1CCC([N+](=O)[O-])C(c2ccc3c(c2)OCO3)N1 (configuration not stated) returned Shiga inhibitor -14, Pf growth 96h 10µM*, NS1 function inh 5%, SARS PLpro yeast 5%, Cycloheximide cs 0 and Pf growth 48h 19%.
`CN(CC(=O)NCc1cccnc1)S(=O)(=O)c1ccccc1` gave Shiga inhibitor -15, Pf growth 96h 1%, NS1 function inh 2%, SARS PLpro yeast 2%, Cycloheximide cs 0 and Pf growth 48h 14%.
`CCO/C([O-])=N/c1sn[n+](C)c1C` gave Shiga inhibitor 0, Pf growth 96h 56%, NS1 function inh 4%, SARS PLpro yeast 0%, Cycloheximide cs -3 and Pf growth 48h 32%.
`CC[C@@]12CCCN3CCc4c(n(c5ccccc45)C(=O)C1)[C@H]32` gave Pf growth 96h 6.4µM*, NS1 function inh 3% and Pf growth 48h inconclusive.
`C/C(=N\NC(=O)c1cc(C)oc1C)c1ccc2c(c1)OCO2` gave Shiga inhibitor 122*, Pf growth 96h 12%, SARS PLpro yeast -5%, Cycloheximide cs 48* and Pf growth 48h 36%.
CCC(=O)OC1(C)C(=O)C2=COC(c3ccc(OC)cc3)=CC2=C(Br)C1=O (configuration not stated) was read as Shiga inhibitor -3, Pf growth 96h 31%, NS1 function inh -68%, SARS PLpro yeast 7%, Cycloheximide cs -2 and Pf growth 48h 41%.
CC(C)NC(=O)c1ccccc1NC(=O)C1CCCO1 (configuration not stated) was read as Shiga inhibitor -5, Pf growth 96h -12%, NS1 function inh 5%, SARS PLpro yeast -6% and Cycloheximide cs -2.
For CCOC(=O)c1cc[nH]c1CC(=O)NC the results were Shiga inhibitor 2, Pf growth 96h 37%, NS1 function inh -3%, SARS PLpro yeast -1%, Cycloheximide cs -3 and Pf growth 48h 92%.
COC(=O)c1cccc(N(C(=O)c2ccco2)C(C(=O)NC2CCCC2)c2ccc(N3CCOCC3)cc2)c1 (configuration not stated) was read as Shiga inhibitor -3, Pf growth 96h 32%, NS1 function inh -7%, SARS PLpro yeast -2%, Cycloheximide cs -3 and Pf growth 48h 10µM*.
`COc1ccc(/C(C)=N/OC/C(O)=C(\C#N)c2nc3ccccc3[nH]2)cc1OC` gave Shiga inhibitor -3, Pf growth 96h inconclusive, NS1 function inh 12%, SARS PLpro yeast 0%, Cycloheximide cs -2 and Pf growth 48h 19%.
`CCCCC(=O)OCC(=O)Nc1ccc(SC(F)F)cc1` gave Shiga inhibitor 28, Pf growth 96h 59%[5.75 µM], NS1 function inh -7%, SARS PLpro yeast -1%, Cycloheximide cs 6 and Pf growth 48h 30%.
C=CCn1c(SCC(=O)Nc2cc(C)nn2-c2ccccc2)nnc1C1CCCCC1 was read as Shiga inhibitor -12, Pf growth 96h 12µM*, NS1 function inh 0%, SARS PLpro yeast 3%, Cycloheximide cs 14 and Pf growth 48h -15%.
Screening COc1ccccc1C(=O)COC(=O)CSC(C)C(=O)Nc1cc(C)on1 (configuration not stated) returned Pf growth 96h 24%, SARS PLpro yeast 1% and Pf growth 48h 44%.
CSc1ccccc1NC(=O)COc1ccccc1Cl was read as Shiga inhibitor 132, Pf growth 96h inconclusive, NS1 function inh -54%, SARS PLpro yeast -20%, Cycloheximide cs 51* and Pf growth 48h 33%.
`Cc1cc(C)n(-c2nc(Nc3ccccc3C(F)(F)F)nc(-n3nc(C)cc3C)n2)n1` gave Shiga inhibitor -6, Pf growth 96h -108%, NS1 function inh 17%, SARS PLpro yeast -7%, Cycloheximide cs -4 and Pf growth 48h 4.1µM*.
For CCC(C)NC(=O)C1CN(S(=O)(=O)c2ccccc2)CCN1S(=O)(=O)c1ccccc1 (configuration not stated) the results were Shiga inhibitor 28, NS1 function inh -15%, SARS PLpro yeast -3%, Cycloheximide cs 25* and Pf growth 48h -19%.
`CC1CC=CC2C1C(=O)N(Cc1ccccc1)C2c1ccoc1` (configuration not stated) gave Shiga inhibitor -1 and Cycloheximide cs 13.
